Shown are actives, neighbours in structure and some others; about 19% of the full set was active somewhere.
HT1080 IDH1KD tx: HT-1080 IDH1 knockdown cell toxicity (counter line). HT-1080 IDH1 knockdown viability, ATP luminescence, 48 h. Potency, µM (doses to about 46.1 µM), without a hit: at the highest dose activity, negative = toxicity, most hits filed as cytotoxic. actives 2% (n = 360,000). AID 686971;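 note: potency is the fitted concentration of half-maximal effect; 0% = DMSO wells and -100% = cell-free medium wells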
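Assay cells: HT-1080 with IDH1 knockdown, 750 per well, RPMI/5% FBS. Exposure: 48 h at 37 °C following 2 h pre-incubation. Read: CellTiter-Glo luminescence; fitted concentration-response, curve class assigned.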
DT40 TDP1 CPT: DT40-hTDP1 cell growth loss with CPT. chicken DT40 Tdp1-/-;hTDP1 cells + 20 nM CPT, ATP luminescence, 48 h. Potency, µM (top dose mostly 46.2 µM), for inactives: at the top dose activity change, negative = growth inhibition, usual class: inhibitors. actives 12% (n = 420,000). AID 686979; note: potency is the fitted concentration of half-maximal effect; nearly all actives have a fitted effect of over 55% in size
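Chicken DT40 Tdp1-/- cells complemented with human TDP1, 400 cells/well, exposed to compounds plus 20 nM camptothecin for at least 48 h at 37 C; viability read as ATP content by CellTiter-Glo luminescence.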
HT1080NT lethal: kills 2HG-producing HT-1080-NT fibrosarcoma cells; HT-1080-NT fibrosarcoma viability, CellTiter-Glo ATP luminescence, 48 h; Potency, µM (doses to about 46.1 µM), for inactives: top-dose activity, negative = less viability, hits mostly cytotoxic; actives 1.6% (n = 360,000); AID 686970;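 note: NT is the 2HG producing partner of a matched IDH1 knockdown line; potency is the fitted concentration of half-maximal effect; 0% = DMSO-treated cells and -100% = media-only wells without cells; nearly all actives have a fitted effect of over 55% in size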
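Viability by CellTiter-Glo luminescence after 48 h compound exposure at 37C of HT-1080-NT cells (750/well, RPMI, 5% FBS). % activity scaled between DMSO wells and medium-only wells, then curve-fitted and categorized by curve class.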
ELG1 DNA repair: blocks ELG1-dependent DNA repair in HEK293T cells; HEK293T ELG1-luciferase reporter, luminescence, 16 h; DNA damage induced by 5-fluorouridine; Potency, µM (titrated, usually from 46.1 µM), inactives show at the highest dose activity change, negative = inhibition, most hits filed as inhibitors; actives 2.3% (n = 330,000); AID 504467; note: potency is the fitted concentration of half-maximal effect; nearly all actives have a fitted effect of over 55% in size
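Luminescence from the luciferase reporter, measured 30 min after ONE-Glo reagent at room temperature, was the read-out. Beforehand, 2,000 cells per well were exposed for 16 hr at 37 °C to 5-fluorouridine together with compound or vehicle.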
DT40 TDP1 no CPT: qHTS for Inhibitors of human tyrosyl-DNA phosphodiesterase 1 (TDP1): qHTS in cells in absence of CPT; actives 15% (n = 420,000); Potency, µM (top dose mostly 46.2 µM), without a hit: at the top dose activity change, negative = growth inhibition, most hits filed as inhibitors; DT40 Tdp1-/- hTDP1 cells, no CPT, ATP luminescence, 48 h; note: potency is the fitted concentration of half-maximal effect; nearly all actives have a fitted effect of over 55% in size
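DT40 Tdp1-/-;hTDP1 cells, no CPT (DMSO vehicle only), 400 cells/well; compounds pin-transferred; ≥48 hr, 37 °C; CellTiter-Glo 30 min RT dark, luminescence read.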
IL-1B inflam inh: inhibitors of inflammasome signaling (IL-1 beta secretion); THP-1 LPS/ATP IL-1B secretion, AlphaLISA, 16 h; hits give low values; actives 4.7% (n = 360,000); activity change, % at 57.5 µM; in the data active = activity change below about -50%; inconclusive = mostly about -30% to -49%
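Secreted IL-1B measured by AlphaLISA bead assay after 16 h compound exposure of THP-1 cells; compounds (final up to 57.5 uM) added 1 h before LPS (250 ng/mL) and ATP (1.25 mM) stimulation; lower signal means less secretion.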
* = called active by the depositor; u = inconclusive; x = not tested or not shown; [ ] = dose if it differs, or a comment. Unless noted, calls come from the whole dose curve; as a rule, active = well fitted curve in the direction sought with a large enough effect; inconclusive = small, poorly fitted or top-dose-only effect, or another doubt; inactive = no such curve, though single readings can be large; an effect the other way counts as inactive or inconclusive. Unless noted, % is set by controls: 0 for no effect and ±100 for the full control effect.

SMILES	HT1080 IDH1KD tx	DT40 TDP1 CPT	HT1080NT lethal	ELG1 DNA repair	DT40 TDP1 no CPT	IL-1B inflam inh
CC1(C)OC(=O)C2(Cc3cc([N+](=O)[O-])ccc3N3CCCCC32)C(=O)O1 (stereo unspecified)	x	u	x	x	-2%	x
COc1ccccc1NS(=O)(=O)c1cccc(C(=O)NC2CCN(Cc3ccccc3)CC2)c1	-7%	u	u	-2%	23µM*	u
CN1CCN(c2ncnc3c2c(-c2ccccc2)cn3-c2ccc(F)cc2)CC1	23µM*	18µM*	23µM*	-11%	5.2µM*	-207*
O=C(NNC(=S)Nc1cccc(C(F)(F)F)c1)c1ccc(Cl)cc1Cl	u	u	u	-12%	26µM*	-52*
CC(C)(OC(=O)c1ccc(F)cc1)c1cc2ccccc2c(=O)o1	4%	-2%	1%	20%	-16%	33
O=C(Cc1ccc(F)cc1)Nc1ccccc1N1CCCC1	12%	u	0%	1%	u	0
CSc1ccccc1NC(=S)NCc1ccc(Cl)cc1	-4%	-2%	11%	u	-1%	8
CCCCn1c(SCC(=O)NC2CC2)nc2cc(C(=O)OC)ccc2c1=O	3%	-15%	9%	x	-22%	23
CCc1nc2c(OCCOC)cccn2c1N(C)C(=O)c1ccc(C)cc1	12%	-3%	27%	x	-4%	6
Cc1ccc(Cn2ncc3c(N4CCN(Cc5ccc(Cl)cc5)CC4)ncnc32)cc1	-12%	18µM*	-2%	5.8µM*	16µM*	13
Cc1cc(C)n(C(C)CC(=O)Nc2cccc(C#N)c2)n1 (stereo unspecified)	x	1%	x	x	-12%	x
CCOc1ccc(Cl)cc1S(=O)(=O)N1CCC(C(=O)NCC2CCCO2)CC1 (stereo unspecified)	2%	8%	-5%	4%	0%	1
Clc1ccc(-c2nnnn2-c2ccc(Cl)cc2)cc1	-7%	-9%	u	-31%	-24%	9
CCc1ccc(NC(=O)CCn2cnc3ccccc3c2=O)cc1	x	-4%	x	x	-20%	x
C=CCc1ccc(O)c(-c2ccc(O)c(CC=C)c2)c1	-6%	u	-1%	-13%	18µM*	u
CC1CCN(CC(O)COCCOc2ccc(Br)cc2)CC1 (stereo unspecified)	-4%	-20%	-4%	-2%	u	-8
Nc1ncnc2c1c(-c1ccc(Oc3ccccc3)cc1)cn2C1CCCC1	21µM*	u	23µM*	u	18µM*	56
N#Cc1c(-c2ccccc2)nc2n(-c3ccccc3)nc(C(=O)Nc3ccccc3)n2c1=O	20%	u	44%	-9%	7.3µM*	0
O=S(=O)(c1ccccc1)n1nc(-c2ccc(Cl)cc2)nc1NCc1ccccc1	x	u	x	x	16µM*	x
CCC(=O)N1CCN(c2ccc(Cl)cc2NC(=O)Cc2ccc(Cl)cc2)CC1	u	u	-30%	u	u	u
COc1ccc(NC(=O)C2Cc3c(-c4ccccc4Oc4ccccc4)ccnc3O2)cc1 (stereo unspecified)	-23%	u	0%	x	u	u
CCOC(=O)[C@@](C)(N)Cc1ccc(O)c(O)c1	x	u	x	x	-25%[21.1 µM]	x
COc1ccc(-c2cc(N)n(S(=O)(=O)c3ccc(F)cc3)n2)cc1OC	0%	18µM*	-1%	5.8µM*	12µM*	3
Brc1cccc(-c2nnc(SCc3ccon3)n2-c2ccccc2)c1	-21%	u	-2%	-11%	15µM*	-15
O=C(NCC1CCCO1)c1cc(-c2ccccc2)nc2ccc(Br)cc12 (stereo unspecified)	2%	u	-4%	2%	u	-6
SMILES	HT1080 IDH1KD tx	DT40 TDP1 CPT	HT1080NT lethal	ELG1 DNA repair	DT40 TDP1 no CPT	IL-1B inflam inh
COc1ccc(-c2c(-c3ccc(S(C)(=O)=O)cc3)sc3ccc(OC)cc23)cc1	4%	u	0%	-13%	13µM*	-2
COc1cnc(-c2ccccn2)nc1Oc1ccc(F)cc1F	-12%	10µM*	2%	14%	3.7µM*	16
COc1ccccc1N1CCN(CCCCCCOc2ccc(F)cc2)CC1	4%	23µM*	-16%	-23%	21µM*	-23
O=C(CCN1CCN(Cc2ccccc2)CC1)Nc1cccc(Br)c1	-16%	16µM*	-10%	-12%	16µM*	-16
O=C(Oc1coc(CSc2nnc(NC(=O)C3CC3)s2)cc1=O)c1c(F)cccc1F	-19%	18%	-15%	-1%	0%	4
Cc1cc2c(cc1C)N(C(=O)CSC1=NCCS1)C(C)(C)c1ssc(=S)c1-2	u	u	-28%	5%	u	-50*
COCC(=O)N(C)C[C@@H]1Oc2ncc(Br)cc2C(=O)N([C@@H](C)CO)C[C@H]1C	-4%	14%	5%	x	-19%	8
COc1ccc(-n2c(=O)c(CCc3ccccc3)nc3cnc(N4CCOCC4)nc32)cc1	x	8%	x	x	8%	x
CCCCCCCC1CC(CSC(=N)N)OC1=O (stereo unspecified)	-27%	15µM*	-15%	-10%	21µM*	-99*
Cc1ccc(-n2nnnc2SCC(=O)Nc2ccccc2-c2ccccc2)cc1C	-9%	u	-1%	u	u	-7
CC1CC(C)CN(C(=O)C2CCC(CNS(=O)(=O)c3ccccc3)CC2)C1 (stereo unspecified)	-2%	u	-11%	-21%	29µM*	10
COc1ccc(-n2nnnc2CNC(=O)c2ccc(S(=O)(=O)N3CCOCC3)cc2)cc1	-4%	8%	1%	u	-13%	10
N/C(=N\OC(=O)c1cccs1)c1ccccc1	-6%	u	3%	u	u	-14
CC(C)(C)c1n[nH]c(=S)n(/N=C/c2cccs2)c1=O	10%	-5%	2%	u	-24%	28

High-throughput results as filed in PubChem.
